The source of these data is PubChem BioAssay (NCATS).

Each structure is given as a SMILES string. Several values for one entry are separate records, joined by “and”; a condition that tells them apart may be missing. Identical values can stand only once. Inconclusive results are not listed. The source holds several records for some structures; these can differ, active in one and inactive in another. Activity calls are given as the source filed them. Unless noted, calls come from the whole dose curve; as a rule, active = well fitted curve in either direction with a large enough effect (not every such curve was filed as active); inconclusive = small, poorly fitted or top-dose-only effect, or another doubt; inactive = flat fitted curve, though single readings scatter. A value given as a limit tells only on which side of the number the result lay.

Test [1] is described as follows: AP1 Signaling Pathway (AID 357).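 Note: ME-180 reporter cells stimulated with EGF at its EC50 level; % is set by controls: 0 for no effect and ±100 for the full control effect.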 Conditions: ME-180 AP-1-bla reporter, EGF-induced, beta-lactamase ratio, 5 h; at 38 µM (top of the series) unless noted. In outline:
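Modulation of EGF-driven AP-1 transcription was assessed with a beta-lactamase reporter in ME-180 cells. Compound and EC50 EGF were co-incubated 5 hours at 37 °C before 2.5-hour CCF4 loading at room temperature and dual-emission reading.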

Test [2] concerns the target Cytochrome P450 1A2 (Homo sapiens) (UniProt P05177). Put plainly: p450-cyp1a2 (AID 410; calls by dose curve; note: potency is the fitted concentration of half-maximal effect;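 for activity change, negative = inhibition: -100% = full effect of reference inhibitor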). The essentials: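 20nM CYP1A2 with 100uM Luciferin-ME (at Km) in 100mM KPO4; compound preincubated 10 min, NADPH regeneration added, 60 min at room temperature. Luciferin quantified by luminescence after detection reagent; normalized to 57 uM furafylline.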
The target in test [3] is Glucocorticoid receptor (Homo sapiens) (UniProt P04150). Put plainly: GR-GFP Redistribution (AID 450;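 active = compounds whose dose series gives a full or clear partial fitted curve of increased nuclear translocation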; note: potency is the fitted concentration of half-maximal effect). Conditions: U2OS GR-GFP nuclear translocation, laser cytometry, 2 h.
Sequence of Glucocorticoid receptor (Homo sapiens) (P04150 whole entry, looked up): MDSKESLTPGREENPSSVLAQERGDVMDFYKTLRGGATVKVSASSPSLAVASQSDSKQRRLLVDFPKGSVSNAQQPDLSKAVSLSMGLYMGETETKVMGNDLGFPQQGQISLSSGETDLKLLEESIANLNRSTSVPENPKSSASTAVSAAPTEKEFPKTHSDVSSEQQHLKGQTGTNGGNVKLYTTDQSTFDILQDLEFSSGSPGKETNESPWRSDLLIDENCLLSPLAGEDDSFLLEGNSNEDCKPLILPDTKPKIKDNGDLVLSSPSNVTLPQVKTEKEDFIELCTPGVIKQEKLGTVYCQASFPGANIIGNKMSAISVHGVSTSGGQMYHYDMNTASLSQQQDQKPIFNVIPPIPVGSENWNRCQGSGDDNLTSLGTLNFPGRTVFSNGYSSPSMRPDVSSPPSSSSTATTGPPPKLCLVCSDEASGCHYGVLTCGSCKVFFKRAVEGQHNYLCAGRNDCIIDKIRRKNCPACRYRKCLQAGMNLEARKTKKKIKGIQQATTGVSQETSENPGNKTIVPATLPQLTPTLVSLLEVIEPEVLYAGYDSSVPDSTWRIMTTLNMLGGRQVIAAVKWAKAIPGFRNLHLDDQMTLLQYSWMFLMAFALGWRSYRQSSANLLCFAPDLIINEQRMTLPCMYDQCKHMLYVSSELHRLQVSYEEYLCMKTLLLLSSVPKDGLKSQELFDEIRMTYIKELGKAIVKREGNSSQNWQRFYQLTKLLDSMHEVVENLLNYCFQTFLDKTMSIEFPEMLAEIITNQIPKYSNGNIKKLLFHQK
The target is the same in test [4]. The test is described as follows: GR-EFC Redistribution (AID 451; calls by dose curve; note: potency is the fitted concentration of half-maximal effect). The settings on record: CHO-K1 GR-EFC translocation, beta-gal luminescence, 2 h. In outline:
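CHO-K1 cells expressing nuclear EA and GR-ED fragments of b-gal; compounds titrated up to 46 uM final, 2 h at 37 C. GR nuclear translocation read as complemented b-gal luminescence after 1 h RT detection.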

Test [5] can be described thus: Stat Signaling Pathway (AID 446).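 Note: ME-180 cervical cancer cells given 40 pM IL-6 alongside compound; SIE-controlled beta-lactamase reporter measured as 460/530 nm FRET emission ratio; % is set by controls: 0 for no effect and ±100 for the full control effect.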 Conditions: ME-180 (cervical carcinoma) SIE beta-lactamase reporter, IL-6 stimulated, 5 h; at 38 µM (top of the series) unless noted. The essentials:
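IL-6/STAT signaling read in ME-180 cells via an SIE beta-lactamase reporter. Stimulus was 40 pM IL-6 (its AC50) for 5 hrs, so both activation and inhibition register.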

The target in test [6] is Mitogen-activated protein kinase 10 (Mus musculus) (UniProt Q61831). The test is described as follows: JNK3 AlphaScreen Assay (AID 530).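 Note: kinase came from lysate of stimulated human HepG2 cells; signal reports phosphorylation of biotinylated GST-cJun 1-79 at Ser73 with 10 µM ATP; % is set by controls: 0 for no effect and ±100 for the full control effect.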 The essentials:
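Pre-activated (IL-1β/TNFα) JNK3 in HepG2 lysates phosphorylates biotin-GST-cJun(1-79), 10 uM ATP; anti-phospho-cJun(Ser73) AlphaScreen read at room temperature, pH 7.6 Tris buffer. Compounds pre-incubated 15 min as titrations.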

Test [7] in a line: NFAT Signaling Pathway (AID 444).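 Note: carbachol stimulus at about its EC50 of 1 µM final; % is set by controls: 0 for no effect and ±100 for the full control effect.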 The settings on record: Jurkat NFAT-bla M1, carbachol, beta-lactamase ratio, 5 h. The essentials: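 Jurkat cells with NFAT-driven β-lactamase reporter and co-expressed M1 receptor, stimulated with carbachol (final 1 uM, ~EC50), compound titration, 5 h at 37 °C. CCF4 loaded 1 h at RT; 460/530 nm ratio gave %activity and AC50.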
The mark [8] stands for this setting: at 38 µM (top of the series) unless noted.

Sequence of Cytochrome P450 1A2 (Homo sapiens) (P05177 whole entry, looked up): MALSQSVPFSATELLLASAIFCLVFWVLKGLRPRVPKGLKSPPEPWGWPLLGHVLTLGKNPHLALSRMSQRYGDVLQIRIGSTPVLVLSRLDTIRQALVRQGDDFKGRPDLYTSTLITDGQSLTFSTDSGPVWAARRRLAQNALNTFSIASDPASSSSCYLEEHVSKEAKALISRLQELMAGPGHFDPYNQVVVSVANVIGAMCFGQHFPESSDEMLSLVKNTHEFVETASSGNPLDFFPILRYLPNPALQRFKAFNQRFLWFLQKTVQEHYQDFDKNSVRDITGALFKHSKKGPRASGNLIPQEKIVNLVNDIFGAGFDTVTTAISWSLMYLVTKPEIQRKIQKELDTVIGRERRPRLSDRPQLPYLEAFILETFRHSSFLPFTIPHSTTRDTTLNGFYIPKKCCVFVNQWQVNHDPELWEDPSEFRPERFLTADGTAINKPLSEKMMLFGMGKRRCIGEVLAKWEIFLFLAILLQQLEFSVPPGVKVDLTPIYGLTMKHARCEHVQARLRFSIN

As to `NCCCNCCCCNCCCN`, the activity change, negative = inhibition in test [1] is 11.4% (inactive). Further, the Potency result in test [2] was “inactive and 15.8 µM (active)”; in test [3], > 46 µM (inactive); in test [4], > 46 µM (inactive).

As to `Cc1ccc2c(c1)C(N1CCN(C)CC1)=Nc1cccnc1N2`, in test [1], the activity change, negative = inhibition is 22.6% (inactive). Further, in test [5], the activity, negative = inhibition was 0.822% (inactive). The Potency in test [3] and in test [4] was > 46 µM (inactive) in each case. For the same compound, the result in test [6] was inactive.

`CCCCCCCCCCC/C=C\C(C)(C)/C=C\CCCC(=O)O`: in test [1], the activity change, negative = inhibition is -13.8% (inactive). Besides, the Potency in test [2] was 39.8 µM (active); in test [3], > 46 µM (inactive); in test [4], > 46 µM (inactive). Further, in test [6], the result was inactive.

On to `NCCCCN=C(N)N`, for which the activity change, negative = inhibition in test [1] is -8.22% (inactive); in test [7] (setting [8]), -4.07% (inactive). Further, in test [5], the activity, negative = inhibition is -20.8% (inactive). The Potency in test [3] and in test [4] was > 46 µM (inactive) in each case. Also, the outcome in test [6] was inactive.

Regarding `COc1ccc(-c2ccc(N)[n+](CCCC(=O)O)n2)cc1`, the figures for the activity change, negative = inhibition in test [7] (at 17.2 µM (top of the series)) and in test [7] (at 38 µM (top of the series)) were 1.69% (inactive) and 4.41% (inactive), respectively.

`CC(=O)NNC(=O)N1Cc2ccccc2Oc2ccc(Cl)cc21`: in test [7] (setting [8]), the activity change, negative = inhibition was 13.5% (inactive). For the same compound, the Potency in test [3] and in test [4] was > 46 µM (inactive) in each case. The compound was called inactive in test [6].

On to `CCCC(=O)NCCc1c2n(c3ccc(OC)cc13)CCCc1ccccc1-2`, for which the activity change, negative = inhibition in test [7] (setting [8]) is -6.48% (inactive). Moreover, the Potency in test [3] was > 46 µM (inactive). In addition, the compound was classed as inactive in test [6].

As to `CCCCCCN(CCCCCC)C(=O)Cc1c(-c2ccc(F)cc2)[nH]c2ccccc12`, the activity, negative = inhibition in test [5] was 6.88% (inactive). The Potency in test [3] and in test [4] was > 46 µM (inactive) throughout.

Consider `O=C(O)c1ccccc1Nc1cccc(OCc2ccc3ccccc3n2)c1`, for which the Potency in test [2] is 12.6 µM (active) and 1 µM (active); in test [3] it was > 46 µM (inactive); in test [4], > 46 µM (inactive). Further, the compound was classed as inactive in test [6].

In the case of `COC(=O)[C@H](NC(=O)c1cc(-c2ccccc2)nc2ccccc12)c1ccccc1`, the Potency in test [3] and in test [4] was > 46 µM (inactive) each time. In addition, the outcome in test [6] was inactive.

Take `N#C/C(=C\c1ccc(O)c(O)c1)C(=O)NCCc1ccccc1`: the Potency in test [2] was 10 µM (active); in test [4], > 46 µM (inactive). Also, in test [5], the activity, negative = inhibition is -24% (inactive). Moreover, the compound was classed as inactive in test [6].

For the compound `CCCn1c(=O)c2[nH]c(-c3ccc(S(=O)(=O)O)cc3)nc2n(CCC)c1=O`, the activity change, negative = inhibition in test [7] (setting [8]) is 13.8% (inactive). Moreover, the activity, negative = inhibition in test [5] was 42.3% (inactive). In addition, the Potency in test [3] and in test [4] was > 46 µM (inactive) throughout.

On to `CCCc1c(-c2ccc(O)cc2)nn(-c2ccc(O)cc2)c1-c1ccc(O)cc1`, for which the Potency in test [2] is 15.8 µM (active) and 20 µM (active); in test [3], > 46 µM (inactive); in test [4] it was > 46 µM (inactive).

Take `N[C@H](C(=O)O)[C@H](O)C(=O)O`: the Potency in test [3] and in test [4] was > 46 µM (inactive) each time. The compound was classed as inactive in test [6].

With `N[C@@H](CS(=O)O)C(=O)O`, in test [2], the Potency entry was “inactive”. Besides, the Potency in test [3] is > 46 µM (inactive). In test [6], the outcome was inactive.

For the compound `CN1CCc2cc(Cl)c(O)cc2[C@@H](c2ccccc2)C1`, the Potency in test [3] and in test [4] was > 46 µM (inactive) throughout. The call in test [6] was inactive.

Consider `CCCCCC[C@@H]([C@@H](C)O)n1cnc2c(N)ncnc21`, for which the Potency in test [3] and in test [4] was > 46 µM (inactive) in each case. The outcome in test [6] was inactive.

`C[N+](C)(C)CC=O`: the activity change, negative = inhibition in test [7] (setting [8]) is -6.7% (inactive). The Potency in test [3] and in test [4] was > 46 µM (inactive) throughout. In addition, in test [6], the outcome was inactive.

With `Oc1cc(O)c2c(c1)O[C@H](c1ccc(O)c(O)c1)[C@@H](O)C2`, in test [2], the Potency result was “inactive”. Further, the Potency in test [3] and in test [4] was > 46 µM (inactive) each time.

Turning to `CCCn1c(=O)c(C)cn2nc(N)nc12`, the Potency in test [3] and in test [4] was > 46 µM (inactive) in each case. In addition, the result in test [6] was inactive.

Turning to `O=C(O)C1CCNCC1`, the activity change, negative = inhibition in test [7] (setting [8]) was 11.3% (inactive). For the same compound, the Potency in test [3] was > 46 µM (inactive).

`C/C(=C\c1ccc(C(=O)O)cc1)c1ccc2c(c1)C(C)(C)CCC2(C)C`: the Potency entry in test [2] is “inactive”. Besides, the Potency in test [3] and in test [4] was > 46 µM (inactive) in each case. The call in test [6] was inactive.

Turning to `CN(C)CCCc1cc(C(=O)Nc2ccc(-c3ccncc3)cc2)ccc1O`, the Potency in test [2] is 39.8 µM (active); in test [3], > 46 µM (inactive); in test [4], > 46 µM (inactive). Also, the outcome in test [6] was inactive.

On to `COc1cc(CNC(=O)CCCCCCC(C)C)ccc1O`, for which the activity change, negative = inhibition in test [7] (setting [8]) is 7.5% (inactive). For the same compound, the Potency in test [3] and in test [4] was > 46 µM (inactive) in each case.

On to `CC[C@@H]1Cc2cc(O)ccc2C2=C1c1ccc(O)cc1C[C@H]2CC`, for which the Potency in test [3] and in test [4] was > 46 µM (inactive) in each case. Also, the compound was classed as inactive in test [6].

As for `NC[C@@H]1O[C@H](c2ccccc2)Cc2c1ccc(O)c2O`, the Potency in test [3] was > 46 µM (inactive). Besides, in test [6], the compound was classed as inactive.

As to `CCCOC(=O)c1c(-c2ccccc2)nc(CC)c(C(=O)SCC)c1CCC`, the Potency in test [2] is 10 µM (active); in test [3], > 46 µM (inactive); in test [4] it was > 46 µM (inactive). Also, the activity, negative = inhibition in test [5] was -19.4% (inactive).

Turning to `NCCNS(=O)(=O)c1cccc2c(Cl)cccc12`, the Potency in test [3] and in test [4] was > 46 µM (inactive) throughout. The compound was called inactive in test [6].

In the case of `O=c1oc(Cl)c(Cl)c2ccccc12`, the Potency in test [2] was 1 µM (active); in test [3], > 46 µM (inactive). Moreover, the activity change, negative = inhibition in test [7] (setting [8]) was -53.3% (active). For the same compound, in test [6], the outcome was inactive.

For `Nc1ccc2c3c(cccc13)C(=O)NC2=O`, the Potency in test [2] was 1 µM (active); in test [3], > 46 µM (inactive); in test [4], > 46 µM (inactive). For the same compound, in test [5], the activity, negative = inhibition was -25.5% (inactive). In addition, in test [6], the outcome was inactive.

Take `C=C1C(=O)O[C@@H]2[C@H]3O[C@]3(C)CCC=C(C)CC[C@@H]12`: the Potency is 10 µM (active) in test [2] and > 46 µM (inactive) in test [4]. For the same compound, the call in test [6] was inactive.

As for `CC1CCN(CC[C@H]2CCCN2S(=O)(=O)c2cccc(O)c2)CC1`, the Potency in test [3] and in test [4] was > 46 µM (inactive) throughout. In test [6], the call was inactive.

On to `N=C(N)SCCN`, for which the Potency entry in test [2] is “inactive and 31.6 µM (active)”; in test [3], > 46 µM (inactive). The activity change, negative = inhibition in test [7] (setting [8]) is -0.506% (inactive). Moreover, the call in test [6] was inactive.

With `CCCCCCCC/C=C\CCCCCCCC(=O)NCCc1ccc(O)c(O)c1`, the Potency in test [2] is 20 µM (active); in test [3], > 46 µM (inactive).

Regarding `O=C(O)/C=C/c1ccc(O)c(O)c1`, the activity change, negative = inhibition in test [7] (setting [8]) is -10.8% [at 17.2 µM] (inactive). In addition, in test [5], the activity, negative = inhibition is -8.31% [at 17.2 µM] (inactive). For the same compound, the Potency in test [3] is > 20.6 µM (inactive).

Regarding `CN(C)S(=O)(=O)c1ccc2c(c1)/C(=C/c1cc3c([nH]1)CCCC3)C(=O)N2`, the Potency was 0.316 µM (active) in test [2] and > 46 µM (inactive) in test [4]. Besides, the activity, negative = inhibition in test [5] was -60.7% (active). Further, the compound was classed as inactive in test [6].

Consider `CCCCOC(=O)NS(=O)(=O)c1sc(CC(C)C)cc1-c1ccc(Cn2c(CC)nc3c(C)cc(C)nc32)cc1`, for which the results for the Potency in test [2], in test [3] and in test [4] were 31.6 µM (active), > 46 µM (inactive) and > 46 µM (inactive), respectively.

For `CCc1ccc2c(-c3cccc(Cl)c3)nc(=O)n(CC)c2n1`, the Potency in test [2] is 0.126 µM (active); in test [3], > 46 µM (inactive). The compound was classed as inactive in test [6].

On to `N[C@@H](Cc1c[nH]c2ccccc12)C(=O)O`, for which the activity change, negative = inhibition in test [7] (setting [8]) is -12.3% (inactive). Moreover, the Potency in test [3] was > 46 µM (inactive). For the same compound, the result in test [6] was inactive.
